Results filed as inconclusive are left out. Values without a mark were called inactive. Activity calls are given as the source filed them. Calls follow the shape of the dose curve; as a rule, active = well fitted curve in the direction sought with a large enough effect; inconclusive = small, poorly fitted or top-dose-only effect, or another doubt; inactive = no such curve, though single readings can be large; an effect the other way counts as inactive or inconclusive.

The values that follow come from PubChem BioAssay (NCATS).

The subject of one test is MKL-2. Put plainly: qHTS assay to identify novel small-molecules to repurpose for Merkel cell carcinoma treatment (AID 1296009). Also: nearly all actives have a fitted effect of over 60% in size. Particulars: MCC and control cell lines, CellTiter-Glo viability, 72 h; series mostly up to 46 µM. The procedure, abridged:
(§1)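 Cell viability measured by CellTiter-Glo following 72 hr compound treatment at 37 degree celsius, with NPC and MIPE libraries tested in 8- and 11-point concentration series.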

The subject of another test is UISO. The test is described as above. As to conditions: MCC and control cell lines, CellTiter-Glo viability, 72 h; series mostly up to 46 µM. The procedure, abridged: as §1
A further test concerns WaGa. The description is as above. Particulars: MCC and control cell lines, CellTiter-Glo viability, 72 h; series mostly up to 46 µM. The procedure, abridged: as §1
Test [1] in a line: qHTS assay to identify inhibitors of the type 1 interferon - major histocompatibility complex class I in skeletal muscle: Counter screen cell viability and HiBit confirmation (AID 1347412). As to all read-outs here: nearly all actives have a fitted effect of over 60% in size. As to conditions: iHSKM muscle cells + IFN-b, HiBiT or CellTiter-Glo, 24 h; for Potency: HiBiT. The essentials:
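Luminescence read-out: Nano-Glo HiBiT lytic signal from C-terminally HiBiT-tagged HLA-B in CRISPR-edited human myoblasts, plus CellTiter Glo ATP as viability counter screen. IFN-beta 4.0 ng/ml; 24 hrs treatment at 37 C, 5% CO2.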

A further test deals with MKL-1. Put plainly: qHTS assay to identify novel small-molecules to repurpose for Merkel cell carcinoma treatment (AID 1296009). Also: nearly all actives have a fitted effect of over 60% in size. Particulars: MCC and control cell lines, CellTiter-Glo viability, 72 h; series mostly up to 46 µM. The essentials:
as §1

Another test concerns C33A. Put plainly: Primary qHTS to identify gynecologic anti-cancer compounds using libraries of approved drugs and bioactive compounds (AID 1345084). Also: nearly all actives have a fitted effect of over 55% in size. As to conditions: Gynecologic cancer cell panel viability, ATPlite luminescence, 48 h; series mostly up to 57.5 µM. The procedure, abridged: (§2)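 Cells, 1,000 per well, plated 16 h, then exposed 48 h at 37 C to compounds. Viability by ATPlite luminescence after 15 min at room temperature.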

In a further test the test system is Es-2. The test is described as above. Particulars: Gynecologic cancer cell panel viability, ATPlite luminescence, 48 h; series mostly up to 57.5 µM. The procedure, abridged: as §2
The next test concerns JEG-3. Described as above. As to conditions: Gynecologic cancer cell panel viability, ATPlite luminescence, 48 h; series mostly up to 57.5 µM. The procedure, abridged:
as §2

For another test, the system named is SKOV3. Described as above. As to conditions: Gynecologic cancer cell panel viability, ATPlite luminescence, 48 h; series mostly up to 57.5 µM. The procedure, abridged:
as §2

A further test has as its system CAOV3. Described as above. As to conditions: Gynecologic cancer cell panel viability, ATPlite luminescence, 48 h; series mostly up to 57.5 µM. The essentials:
as §2

The next test relates to CASKI. The description is as above. Particulars: Gynecologic cancer cell panel viability, ATPlite luminescence, 48 h; series mostly up to 57.5 µM. The essentials: as §2
The next test deals with HeLa. The test is described as above. Particulars: Gynecologic cancer cell panel viability, ATPlite luminescence, 48 h; series mostly up to 57.5 µM. The procedure, abridged:
as §2

Another test deals with PA-1. Described as above. Particulars: Gynecologic cancer cell panel viability, ATPlite luminescence, 48 h; series mostly up to 57.5 µM. The essentials:
as §2

The next test deals with Tov112D. The description is as above. Particulars: Gynecologic cancer cell panel viability, ATPlite luminescence, 48 h; series mostly up to 57.5 µM. The procedure, abridged: as §2
In another test the test system is NIH3T3. The experiment in a line: qHTS assay to identify novel small-molecules to repurpose for Merkel cell carcinoma treatment (AID 1296009). Also: nearly all actives have a fitted effect of over 60% in size. Particulars: MCC and control cell lines, CellTiter-Glo viability, 72 h; at 44.8 µM (top of the series) unless noted. The essentials:
as §1

A further test has as its system Hek293T. Put plainly: Primary qHTS to identify gynecologic anti-cancer compounds using libraries of approved drugs and bioactive compounds (AID 1345084). Also: nearly all actives have a fitted effect of over 55% in size. Particulars: Gynecologic cancer cell panel viability, ATPlite luminescence, 48 h, control line for the selectivity index; series mostly up to 57.5 µM. The procedure, abridged: as §2
A further test has as its system OV90. The description is as above. Particulars: Gynecologic cancer cell panel viability, ATPlite luminescence, 48 h; series mostly up to 57.5 µM. The essentials:
as §2

A further test has as its system Tov-21-G. The test is described as above. As to conditions: Gynecologic cancer cell panel viability, ATPlite luminescence, 48 h; series mostly up to 57.5 µM. The procedure, abridged:
as §2

Test [2] is described as follows: Drug repurposing screens with cells derived from glioblastoma tumor samples (AID 1345199). Also: nearly all actives have a fitted effect of over 40% in size. As to conditions: GBM patient neurospheres viability, ATP luminescence, 48 h. The procedure, abridged:
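Primary testing used CD133+ neurospheres from four GBM patients, seven concentrations, 48 h exposure and ATP-based viability; confirmation added three slower-growing patient lines.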
% is scaled to controls: 0 for no effect and ±100 for the full control effect; potency is read from the fitted curve at half-maximal effect.

With `CCN1CCN(Cc2ccc(-c3cc4c(N[C@H](C)c5ccccc5)ncnc4[nH]3)cc2)CC1`, the Potency is 0.0132 µM (active) in the test with MKL-2, 0.118 µM (active) with UISO, 0.0209 µM (active) with WaGa and 19.8 µM (active) in test [1].

`Cc1ccc(-c2ncn(-c3ccc(Nc4nccc(-c5cccc(N6CCOCC6)c5)n4)cc3)n2)cn1`: the Potency in the test with MKL-1 was 0.235 µM (active); in the test on MKL-2, 0.0526 µM (active); in [1], 2.49 µM (active). Further, the activity change, negative = inhibition in [1] (Viability, at 45.9 µM (top of the series)) is -8.69%.

On to `Nc1cccc(-c2cc3c(Oc4cccc(O)c4)ncnc3[nH]2)c1`, for which the Potency result in the test on MKL-1, with UISO, in the test with C33A, in the test with Es-2 and in the test on JEG-3 was “inactive” each time. Besides, the Potency in the test on SKOV3 is 3.98 µM (active).

As to `CC1=C(CO)C(=O)O[C@@H]([C@@H](C)[C@H]2CC[C@H]3[C@@H]4C[C@H]5O[C@]56[C@@H](O)C=CC(=O)[C@]6(C)[C@@H]4CC[C@]23C)C1`, the Potency with MKL-2 is 0.132 µM (active); in the test on UISO, 0.743 µM (active); in the test with WaGa, 0.264 µM (active).

On to `COc1c(OCCCN2CCOCC2)ccc2c3n(c(=NC(=O)c4cnc(N)nc4)nc12)CCN3`, for which, in the test on MKL-1, the Potency entry is “inactive”. In addition, the Potency in the test with C33A is 0.316 µM (active); in the test on CASKI it was 0.112 µM (active); in the test on HeLa it was 1 µM (active); in the test with PA-1 it was 0.631 µM (active); in the test with SKOV3, 0.0631 µM (active). Moreover, the activity change, negative = cytotoxicity is -27.2% [at 11.6 µM] in the test on CAOV3 and -17.3% [at 11.6 µM] with Tov112D.

In the case of `COc1cc2ncn(-c3cc(OCc4ccccc4C(F)(F)F)c(C(N)=O)s3)c2cc1OC`, the Potency entry with MKL-2 was “inactive”.

Consider `C1=CCOCc2cc(ccc2OCCN2CCCC2)Nc2nccc(n2)-c2cccc(c2)OCC1`, for which the Potency is 11.8 µM (active) in the test with MKL-2, 11.8 µM (active) in the test with UISO and 9.35 µM (active) with WaGa.

Take `Cc1ccc(NC(=O)C2(c3ccc4c(c3)OC(F)(F)O4)CC2)nc1-c1cccc(C(=O)O)c1`: in the test with MKL-2, the Potency was 0.0264 µM (active). In the test with NIH3T3, the result was inactive. In addition, the Potency entry in the test with C33A, in the test with CAOV3, with CASKI, with Es-2, with HeLa and with Hek293T was “inactive” each time. Moreover, the Potency result in the test on JEG-3, with OV90, in the test with PA-1, in the test with SKOV3, in the test on Tov-21-G and in the test with Tov112D was “inactive” in each case.

Consider `COc1cc2nccc(Oc3ccc(NC(=O)C4(C(=O)Nc5ccc(F)cc5)CC4)cc3)c2cc1OC`, for which the Potency in the test on MKL-1 is 2.96 µM (active); with WaGa, 2.09 µM (active); in the test with JEG-3, 11.2 µM (active); in the test with PA-1, 7.94 µM (active). Further, the Potency result in the test on Es-2, in the test with HeLa and with Hek293T was “inactive” throughout.

`C=CC(=O)N1CCC[C@@H](n2nc(-c3ccc(Oc4ccccc4)cc3)c3c(N)ncnc32)C1`: the Potency result with MKL-1, with UISO, in the test on C33A, with CASKI, in the test on Es-2 and in the test on HeLa was “inactive” each time. For the same molecule, the Potency entry with Hek293T, in the test on JEG-3, in the test on OV90, in the test with PA-1, in the test with Tov-21-G and in the test on Tov112D was “inactive” each time.

Take `CC(C)(C)NC(=O)[C@H]1CN(Cc2cccnc2)CCN1C[C@@H](O)C[C@@H](Cc1ccccc1)C(=O)N[C@H]1c2ccccc2C[C@H]1O`: the Potency entry in the test with MKL-1, in the test with UISO and in the test on WaGa was “inactive” throughout. The activity, negative = cell killing in [2] (at 46.1 µM (top of the series), tumour line C) is 35.7%. For the same molecule, the Potency in test [2] (tumour line A) is 17.8 µM (active).

Turning to `COCCOc1ccc2c(c1)ncn2-c1ccc2cccc(N3CCC(N)CC3)c2n1`, the Potency in the test with MKL-1 is 20.9 µM (active); with UISO, 26.4 µM (active); in the test on WaGa, 20.9 µM (active); in the test on Es-2 it was 28.2 µM (active); in the test on JEG-3, 17.8 µM (active); with PA-1, 7.94 µM (active).
